According to PubChem BioAssay (NCATS):
Records with an inconclusive call do not appear. Activity calls are given as the source filed them. The call rests on the fitted dose curve; in most records, active means well fitted curve in the direction sought with a large enough effect; inconclusive means small, poorly fitted or top-dose-only effect, or another doubt; inactive means no such curve, though single readings can be large; an effect the other way counts as inactive or inconclusive. Where a SMILES comes first, the peptide text is derived from it. The star is where a group is joined. Hexanoyl = CCCCCC(=O)*

Assays:
HACAT = assay: qHTS assay to identify novel small-molecules to repurpose for Merkel cell carcinoma treatment (AID 1296009); conditions: MCC and control cell lines, CellTiter-Glo viability, 72 h; at 44.8 µM (top of the series) unless noted; further: nearly all actives have a fitted effect of over 60% in size
In short: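 Viability readout: ATP luminescence (CellTiter-Glo) after 72 hr drug exposure at 37 degree celsius. Dose-response format was 8 points for NPC and 11 points for MIPE; data normalized to in-plate controls.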

C33A = assay: Primary qHTS to identify gynecologic anti-cancer compounds using libraries of approved drugs and bioactive compounds (AID 1345084); conditions: Gynecologic cancer cell panel viability, ATPlite luminescence, 48 h; series mostly up to 57.5 µM; further: on the % scale 0 is the no-effect control and ±100 the full control effect; nearly all actives have a fitted effect of over 55% in size
In short: (§1)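 Five-point cytotoxicity, 48 h drug exposure at 37 C, 5% CO2, on cells seeded 16 h beforehand. ATP content read by ATPlite luminescence.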

CAOV3 = assay: as above; conditions: Gynecologic cancer cell panel viability, ATPlite luminescence, 48 h; series mostly up to 57.5 µM
In short: as §1

CASKI = assay: as above; conditions: Gynecologic cancer cell panel viability, ATPlite luminescence, 48 h; series mostly up to 57.5 µM
In short: as §1

Es-2 = assay: as above; conditions: Gynecologic cancer cell panel viability, ATPlite luminescence, 48 h; series mostly up to 57.5 µM
In short: as §1

HeLa = assay: as above; conditions: Gynecologic cancer cell panel viability, ATPlite luminescence, 48 h; series mostly up to 57.5 µM
In short: as §1

Hek293T = assay: as above; conditions: Gynecologic cancer cell panel viability, ATPlite luminescence, 48 h, control line for the selectivity index; series mostly up to 57.5 µM
In short: as §1

JEG-3 = assay: as above; conditions: Gynecologic cancer cell panel viability, ATPlite luminescence, 48 h; series mostly up to 57.5 µM
In short: as §1

C=C1CCC(OC(C)=O)C2(C)CC3OC(=O)C(C)=C3CC12 (centres undefined)
inactive: outcome (HACAT) | Potency (C33A) | Potency (CAOV3) | outcome (CASKI) | Potency (Es-2) | Potency (HeLa) | Potency (Hek293T) | Potency (JEG-3)

COc1ccccc1N1CCN(CCCCNC(=O)c2ccc(-c3cscn3)cc2)CC1
inactive: outcome (HACAT) | Potency (C33A) | Potency (CAOV3) | outcome (CASKI) | Potency (Es-2) | Potency (HeLa) | Potency (Hek293T) | Potency (JEG-3)

C/C=C/C=C/C=C/C(=O)N(C)C(C(=O)NC(C)C(=O)N1CCCC1C(N)=O)C(C)C (centres undefined)
inactive: outcome (HACAT) inactive [at 17.4 µM] | Potency (C33A) | Potency (CAOV3) | outcome (CASKI) | Potency (Es-2) | Potency (HeLa) | Potency (Hek293T) | Potency (JEG-3)

COc1cc(/C=C/C(=O)OC[C@H]2O[C@@H](OC3OC=C(C(=O)O)C4C(O)CC(C)(O)C34)[C@H](O)[C@@H](O)[C@@H]2O)cc(OC)c1O (some centres undefined)
inactive: outcome (HACAT) inactive [at 17.4 µM] | Potency (C33A) | Potency (CAOV3) | outcome (CASKI) | Potency (Es-2) | Potency (HeLa) | Potency (Hek293T) | Potency (JEG-3)

CC1(C)CC=C(c2cnc3ccccc3c2)c2cc(C(=O)Nc3ccc(C(=O)O)cc3)ccc21
inactive: outcome (HACAT) | Potency (C33A) | Potency (CAOV3) | outcome (CASKI) | Potency (Es-2) | Potency (HeLa) | Potency (Hek293T) | Potency (JEG-3)

COC(=O)Cn1nc(-c2cccc(OC)c2)c2ccccc21
inactive: outcome (HACAT) | Potency (C33A) | Potency (CAOV3) | outcome (CASKI) | Potency (Es-2) | Potency (HeLa) | Potency (Hek293T) | Potency (JEG-3)

CC1C(O)C(O)C2C(C(=O)OCCc3ccc(O)cc3)=COC(O[C@@H]3O[C@H](CO)[C@@H](O)[C@H](O)[C@H]3O)C12 (some centres undefined)
inactive: outcome (HACAT) inactive [at 17.4 µM] | Potency (C33A) | Potency (CAOV3) | outcome (CASKI) | Potency (Es-2) | Potency (HeLa) | Potency (Hek293T) | Potency (JEG-3)

CC1(C)CCC[C@@]2(C)[C@H]1[C@H](O)C=C(CO)[C@]2(O)CO
inactive: outcome (HACAT) | Potency (C33A) | Potency (CAOV3) | outcome (CASKI) | Potency (Es-2) | Potency (HeLa) | Potency (Hek293T) | Potency (JEG-3)

C[C@@H]1CC[C@]2(C(=O)O[C@@H]3O[C@H](CO[C@@H]4O[C@H](CO)[C@@H](O)[C@H](O)[C@H]4O)[C@@H](O)[C@H](O)[C@H]3O)CC[C@]3(C)C(=CCC4[C@@]5(C)CC[C@H](O)[C@](C)(C(=O)O)C5CC[C@]43C)[C@@H]2[C@]1(C)O (some centres undefined)
inactive: outcome (HACAT) inactive [at 9.27 µM] | activity change, negative = cytotoxicity (C33A) -1.83% [at 11.6 µM] | activity change, negative = cytotoxicity (CAOV3) 5.32% [at 11.6 µM] | activity change, negative = cytotoxicity (CASKI) 3.63% [at 11.6 µM] | activity change, negative = cytotoxicity (Es-2) 6.01% [at 11.6 µM] | activity change, negative = cytotoxicity (HeLa) 4.82% [at 11.6 µM] | activity change, negative = cytotoxicity (Hek293T) 10.6% [at 11.6 µM] | activity change, negative = cytotoxicity (JEG-3) 0.0588% [at 11.6 µM]

CC1(C)CC=C(C#Cc2ccccc2)c2cc(/C=C/c3ccc(C(=O)O)cc3)ccc21
inactive: outcome (HACAT) | Potency (C33A) | Potency (CAOV3) | outcome (CASKI) | Potency (Es-2) | Potency (HeLa) | Potency (Hek293T) | Potency (JEG-3)

C[C@@H]1O[C@@H](O[C@H]2[C@H](O[C@H]3[C@H](O[C@H]4CC[C@@]5(C)C(CC[C@]6(C)C5CC=C5[C@@H]7CC(C)(C)C[C@@H](O)[C@]7(C)CC[C@]56C)C4(C)C)O[C@H](C(=O)O)[C@@H](O)[C@@H]3O)O[C@H](C(=O)O)[C@H](O)[C@@H]2O)[C@H](O)[C@H](O)[C@H]1O (some centres undefined)
inactive: outcome (HACAT) inactive [at 9.27 µM] | activity change, negative = cytotoxicity (C33A) -4.31% [at 11.6 µM] | activity change, negative = cytotoxicity (CAOV3) -1.54% [at 11.6 µM] | activity change, negative = cytotoxicity (CASKI) 12.7% [at 11.6 µM] | activity change, negative = cytotoxicity (Es-2) -10.8% [at 11.6 µM] | activity change, negative = cytotoxicity (HeLa) 5.18% [at 11.6 µM] | activity change, negative = cytotoxicity (Hek293T) 6.67% [at 11.6 µM] | activity change, negative = cytotoxicity (JEG-3) -0.21% [at 11.6 µM]

CC1CC(=O)[C@]2(O)C(C(=O)OCCc3ccc(O)c(O)c3)=CO[C@@H](O[C@@H]3O[C@H](CO)[C@@H](O)[C@H](O)[C@H]3O)[C@H]12 (some centres undefined)
inactive: outcome (HACAT) inactive [at 17.4 µM] | Potency (C33A) | Potency (CAOV3) | outcome (CASKI) | Potency (Es-2) | Potency (HeLa) | Potency (Hek293T) | Potency (JEG-3)

CC(=O)O[C@H]1C[C@@H](O)C(C)(C)C2C[C@@H](OC(C)=O)[C@]3(C)C(CC[C@@]4(C)[C@H](c5ccoc5)OC(=O)[C@H]5O[C@]543)[C@]21C (some centres undefined)
inactive: outcome (HACAT) inactive [at 17.4 µM] | Potency (C33A) | Potency (CAOV3) | outcome (CASKI) | Potency (Es-2) | Potency (HeLa) | Potency (Hek293T) | Potency (JEG-3)

C/C=C/C=C/[C@@H]1O[C@](O)([C@H](CC)C(=O)NC/C=C/C=C(\C)[C@@H](OC)[C@@H](C)[C@@H]2O[C@H](/C=C/C=C/C=C(\C)C(=O)c3c(O)ccn(C)c3=O)[C@H](O)[C@@H]2O)[C@H](O)[C@H](O)C1(C)C
inactive: outcome (HACAT) inactive [at 9.27 µM] | activity change, negative = cytotoxicity (C33A) 0.106% [at 11.6 µM] | activity change, negative = cytotoxicity (CAOV3) 11.3% [at 11.6 µM] | activity change, negative = cytotoxicity (CASKI) -1.78% [at 11.6 µM] | activity change, negative = cytotoxicity (Es-2) -3.84% [at 11.6 µM] | activity change, negative = cytotoxicity (HeLa) 12.5% [at 11.6 µM] | activity change, negative = cytotoxicity (Hek293T) -0.774% [at 11.6 µM] | activity change, negative = cytotoxicity (JEG-3) -3.88% [at 11.6 µM]

C/C=C(\C)C(=O)OCC1OC(OC2OC(CO)C(O)C(O)C2O)C(O)C(O)C1O (centres undefined)
inactive: outcome (HACAT) inactive [at 17.4 µM] | Potency (C33A) | Potency (CAOV3) | outcome (CASKI) | Potency (Es-2) | Potency (HeLa) | Potency (Hek293T) | Potency (JEG-3)

CC1=C2C[C@@]3(C)C(CCC[C@@H]3C)C(O)C2(O)OC1=O (some centres undefined)
inactive: outcome (HACAT) | Potency (C33A) | Potency (CAOV3) | outcome (CASKI) | Potency (Es-2) | Potency (HeLa) | Potency (Hek293T) | Potency (JEG-3)

CCC(C)C(=O)O[C@H]1[C@@H](O[C@H]2O[C@H](CO)[C@@H](O)[C@H](O)[C@H]2O)O[C@H](CO)[C@@H](O)[C@@H]1O (some centres undefined)
inactive: outcome (HACAT) inactive [at 17.4 µM] | Potency (C33A) | Potency (CAOV3) | outcome (CASKI) | Potency (Es-2) | Potency (HeLa) | Potency (Hek293T) | Potency (JEG-3)

CCCSc1nc(NC2CC2c2ccc(F)c(F)c2)c2nnn(C3CC(OCCO)C(O)C3O)c2n1 (centres undefined)
inactive: outcome (HACAT) | Potency (C33A) | Potency (CAOV3) | outcome (CASKI) | Potency (Es-2) | Potency (HeLa) | Potency (Hek293T) | Potency (JEG-3)

CCc1nn(CCO)c(CC)c1Oc1cc(C#N)cc(C#N)c1
inactive: outcome (HACAT) | Potency (C33A) | Potency (CAOV3) | outcome (CASKI) | Potency (Es-2) | Potency (HeLa) | Potency (Hek293T) | Potency (JEG-3)

CCCCCC(=O)N1CCC[C@H]1C(=O)N[C@@H](Cc1ccc(O)cc1)C(=O)OC (Hexanoyl-Pro-Tyr-OMe)
inactive: outcome (HACAT) | Potency (C33A) | Potency (CAOV3) | outcome (CASKI) | Potency (Es-2) | Potency (HeLa) | Potency (Hek293T) | Potency (JEG-3)

C=C1CC[C@H]2[C@@](C)(CCC(O)[C@@]2(C)CO)[C@@H]1/C=C/C(=C\C(=O)O)C(=O)O (some centres undefined)
inactive: outcome (HACAT) | Potency (C33A) | Potency (CAOV3) | outcome (CASKI) | Potency (Es-2) | Potency (HeLa) | Potency (Hek293T) | Potency (JEG-3)

COc1cc(C(C)=O)ccc1O[C@@H]1O[C@H](CO)[C@@H](O)[C@H](O)[C@H]1O
inactive: outcome (HACAT) | Potency (C33A) | Potency (CAOV3) | outcome (CASKI) | Potency (Es-2) | Potency (HeLa) | Potency (Hek293T) | Potency (JEG-3)

C=C1CC[C@@H]2[C@@](C)(CO[C@@H]3O[C@H](CO)[C@@H](O)[C@H](O)[C@H]3O)[C@H](O)CC[C@@]2(C)[C@@H]1CC/C(C)=C/CO[C@@H]1O[C@H](CO)[C@@H](O)[C@H](O)[C@H]1O
inactive: outcome (HACAT) inactive [at 17.4 µM] | Potency (C33A) | Potency (CAOV3) | outcome (CASKI) | Potency (Es-2) | Potency (HeLa) | Potency (Hek293T) | Potency (JEG-3)

CS(=O)(=O)c1ccccc1N1CCN(c2nc3c(c(=O)[nH]2)CSCC3)CC1
inactive: outcome (HACAT) | Potency (C33A) | Potency (CAOV3) | outcome (CASKI) | Potency (Es-2) | Potency (HeLa) | Potency (Hek293T) | Potency (JEG-3)

CC(=O)O[C@@H]1CC2C(C)(C)C(=O)C=C[C@]2(C)C2CC[C@]3(C)C(=CC(=O)[C@@H]3c3ccoc3)[C@@]21C (some centres undefined)
inactive: outcome (HACAT) inactive [at 17.4 µM] | Potency (C33A) | Potency (CAOV3) | outcome (CASKI) | Potency (Es-2) | Potency (HeLa) | Potency (Hek293T) | Potency (JEG-3)

C=CC1(C)CC=C2C(CCC3C(C)(C(=O)O)CCCC23C)C1 (centres undefined)
inactive: outcome (HACAT) | Potency (C33A) | Potency (CAOV3) | outcome (CASKI) | Potency (Es-2) | Potency (HeLa) | Potency (Hek293T) | Potency (JEG-3)

On1ncc(C2CCNCC2)c1-c1cccc(-c2ccccc2)c1
inactive: outcome (HACAT) | Potency (C33A) | Potency (CAOV3) | outcome (CASKI) | Potency (Es-2) | Potency (HeLa) | Potency (Hek293T) | Potency (JEG-3)

CC(C)/C=C1/NC(=O)C(C(C)C)n2c1nc1c(O)cccc1c2=O (centres undefined)
inactive: outcome (HACAT) | Potency (C33A) | Potency (CAOV3) | outcome (CASKI) | Potency (Es-2) | Potency (HeLa) | Potency (Hek293T) | Potency (JEG-3)
